Sampled rows, rich in hits. Any-hit rate of the full collection: about 3.5%.
GPR151 ag: activators of human GPR151, primary screen, cell-based, PathHunter beta-arrestin, luminescence. activation, % at 11.2 µM. AID 1508602, 2020. PathHunter beta-arrestin GPR151 cells. hit rate 1% among 650,000. G-protein coupled receptor 151 (Homo sapiens), Q8TDV0; in the data active = activation above about 4.9%;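 also: 0% = median of compound wells and 100% = cells with positive control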
Target sequence (Q8TDV0 whole entry, looked up): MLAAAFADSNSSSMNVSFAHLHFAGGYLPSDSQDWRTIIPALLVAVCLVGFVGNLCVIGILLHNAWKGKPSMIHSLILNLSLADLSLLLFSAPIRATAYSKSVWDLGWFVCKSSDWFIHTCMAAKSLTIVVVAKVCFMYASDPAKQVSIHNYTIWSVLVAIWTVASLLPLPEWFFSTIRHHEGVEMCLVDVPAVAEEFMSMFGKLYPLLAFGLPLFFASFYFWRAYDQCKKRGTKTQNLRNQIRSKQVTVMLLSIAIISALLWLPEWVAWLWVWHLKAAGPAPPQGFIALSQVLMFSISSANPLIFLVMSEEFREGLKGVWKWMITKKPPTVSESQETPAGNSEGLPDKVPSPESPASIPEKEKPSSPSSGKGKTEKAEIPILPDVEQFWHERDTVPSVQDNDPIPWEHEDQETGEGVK
FBW7 activator: FBW7 E3 ligase activators, primary screen, biochemical, AlphaScreen, human; normalized activity (activation), % at 26.1 µM; AlphaScreen FBW7–phospho-cyclin E peptide binding, activator screen; hit rate 0.13% among 650,000; in the data active = normalized activity above about 1.9%;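 also: purified mutant Fbw7 with reduced substrate affinity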
MITF inh: MITF inhibitors, primary screen, biochemical, AlphaScreen, human | Microphthalmia-associated transcription factor (Homo sapiens), O75030 | AlphaScreen MITF homodimerization, bead proximity signal | inhibition, % at 2.6 µM | hit rate 0.91% among 650,000; in the data active = inhibition above about 50%;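 also: 0% = vehicle wells with protein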
TEAD-YAP inh: TEAD-YAP interaction inhibition, primary screen, TEAD-YAP interaction inhibitor project, luminescence, HEK-TIYL cells. TEAD-Gal4/YAP UAS-luciferase luminescence. inhibition, % at 9.12 µM. hit rate 1.4% among 640,000. AID 1259422, 2018; in the data active = inhibition above about 32%;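 also: 0% = median of test compound wells and 100% = reference inhibitor wells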
* = called active by the depositor; . = no result given.

SMILES	GPR151 ag	FBW7 activator	MITF inh	TEAD-YAP inh
Cc1ccc(/C=C(\C#N)C(=O)N2CCCCCC2)cc1	4.3	-0.1	2.9	5.4
CCOC(=O)C1=C(C)N=c2s/c(=C\c3cc(Br)c(OCC#N)c(OC)c3)c(=O)n2C1c1ccc(F)cc1 (stereo not drawn)	2.6	-0.1	5.0	-4.2
CCOc1cc(C2C(C(=O)OCc3ccccc3)=C(C)NC3=C2C(=O)CC(C)(C)C3)ccc1O (stereo not drawn)	0.7	0.1	-12.2	-1.8
NC(=O)c1ccc(NC(=O)/C=C/c2cccc(Cl)c2)cc1	2.8	0.0	2.8	-10.3
CCCCCOc1ccc(Br)cc1/C(C)=N/NC1=NCCN1	0.3	-0.1	-0.7	61.8*
CC(=O)Oc1ccc2c(=O)c(-c3ccc4c(c3)OCCCO4)coc2c1	-2.1	0.0	4.0	66.9*
CCN(c1ccc(OC)cc1)c1ncnc2nc[nH]c12	-0.9	0.6	5.7	37.0*
Clc1ccc(-c2cn3c(n2)sc2ccccc23)cc1	-1.7	2.7*	-18.3	31.4
CC(C)c1ccc(NS(=O)(=O)c2cccc3cnccc23)cc1	-0.1	0.0	17.4	56.5*
Clc1cccc(-n2ncc3c(NCCCn4ccnc4)ncnc32)c1	-1.7	-0.1	-4.1	56.4*
COc1ccc(C(NC(=O)C(C)C)c2ccc3cccnc3c2O)cc1OC (stereo not drawn)	1.3	-1.6	62.1*	89.9*
COc1ccc(-c2nc(C(N)=O)c3[nH]c(=O)n(-c4ccc(Cl)cc4)c3n2)cc1O	0.3	-0.2	5.9	51.5*
COc1cc(CN2CC(=O)N(c3ccc(C)c(Cl)c3)C2=S)cc(OC)c1OC	0.0	-0.1	-5.2	-22.6
O=C(Nc1ccc(N2CCOCC2)cc1)c1cnccn1	-3.9	-0.2	-8.2	48.7*
COc1ccc(-c2nc3ncnc(NCCc4ccc(O)cc4)c3[nH]2)cc1	1.7	0.1	11.2	59.3*
COc1ccccc1-n1c(=S)sc2c(=O)n(-c3ccccc3)c(SCc3ccc(Cl)cc3)nc21	-0.4	0.1	-2.0	-8.3
COc1ccc(NC(=O)N2CCCC2)cc1OC	0.6	0.1	10.2	5.0
N#CC1=C(N)Oc2cc(N)ccc2C1c1ccc(Br)cc1 (stereo not drawn)	-0.8	-0.1	11.9	0.9
O=C(Nc1ccc(N2CCOCC2)cc1)c1cccc(N2CCN(Cc3ccc4c(c3)OCO4)CC2)n1	-0.6	-0.2	3.2	-14.7
COc1cccc(CC(C2CCN(C(=O)/C=C/c3ccncc3)CC2)N(C)C(=O)C2CC2)c1 (stereo not drawn)	1.2	0.1	4.6	2.4
Cc1noc(/C=C/c2ccco2)c1S(=O)(=O)N1CCC(C(=O)Nc2nccs2)CC1	0.2	-0.3	58.1*	-11.9
CC(C)(O)C#Cc1ccc(CN2CCCC(c3ccn[nH]3)C2)cc1 (stereo not drawn)	0.9	-0.1	-5.8	-1.3
O=C(COc1ccc(Br)cc1Br)Nc1cccc(O)c1	2.8	0.0	2.3	68.7*
O=C1CCCN1CCn1cnc2c(NCc3nc4ccccc4[nH]3)nc(Nc3ccc4ncccc4c3)nc21	-1.7	-0.2	6.0	59.3*
COc1ccccc1C(=O)Nn1c(-c2ccc(Br)cc2)nc2ccccc2c1=O	0.0	-0.1	-0.8	7.1
SMILES	GPR151 ag	FBW7 activator	MITF inh	TEAD-YAP inh
N#CCOc1ccc(C2NC(=O)c3ccccc3N2)cc1 (stereo not drawn)	1.5	0.1	-1.1	-11.5
c1ccc(Nc2cc(Nc3cnccn3)ncn2)cc1	-1.1	-0.1	-9.7	-11.3
Cn1c(=N)n(CC(=O)c2ccccc2)c2ccccc21	-1.0	0.4	4.7	44.9*
COc1ccc(C(=O)[C@@H]2[C@@H](c3cccs3)C(C#N)(C#N)[C@H]3C=Cc4ccccc4N23)cc1	1.2	0.4	9.4	55.1*
CCOC(=O)c1[nH]c(C)c(C(=O)N2CCN(C(=O)OCC)CC2)c1C	0.5	-0.1	-15.0	-4.7
CC(C)NCCCOc1ccc2ccccc2c1Br	-0.9	-0.1	-4.5	40.0*
CC(NC(=O)C(=O)NCc1ccccn1)c1ccccc1 (stereo not drawn)	-0.5	-0.4	-0.5	-2.6
O=C(COc1ccc(Br)cc1Cl)NC(=S)Nc1ccccn1	-0.8	0.1	-4.4	45.7*
S=C(NNc1nc(N2CCCC2)nc(N2CCCC2)n1)NC1CCCCC1	0.2	-0.5	-10.8	39.2*
Cc1sc2ncnc(N/N=C/c3cccc([N+](=O)[O-])c3)c2c1C	1.7	0.1	-8.0	-4.3
COc1cc([N+](=O)[O-])ccc1NC(=S)NC(=O)CCN1C(=O)c2ccccc2C1=O	-1.0	-0.1	-16.9	6.8
COc1ccccc1N/C=C/C(=O)c1ccccc1	-1.3	0.0	4.5	45.5*
Nc1nnc(SCC(=O)Nc2nnc(SCC(=O)Nc3ccc(Cl)c(Cl)c3)s2)s1	0.4	-0.2	-7.5	2.6
COc1cc(N)c(-c2nc3ccccc3[nH]2)cc1OC	-6.8	0.8	16.4	45.9*
O=C(Nc1ccc(Oc2ccc(Br)c3ccccc23)c(Cl)c1)c1cc(Cl)cc(Cl)c1O	1.4	0.2	-6.9	-5.7
CN1CC(=O)N2CCN(C(=O)c3cccc4ccccc34)C[C@@H]2C1=O	0.2	-0.1	12.0	-3.9
Cc1ccc(-c2cc(CNC(=O)c3cc4ccccc4o3)no2)cc1	0.9	-0.1	-11.0	8.8
COC(=O)c1ccccc1N(Cc1ccccc1)S(=O)(=O)c1ccccc1	0.3	0.5	17.2	5.1
CCCC(=O)NC(c1cccc(F)c1)c1ccc2cccnc2c1O (stereo not drawn)	-0.2	-0.7	20.4	50.1*
Clc1nc(NC2CCCC2)c2ccccc2n1	-0.5	0.3	14.8	60.0*
Cc1ccc(-c2cccc3cnc(Nc4ccc(C(=O)N5CCN(C)CC5)cc4)nc23)cn1	-1.0	0.0	35.2	55.0*
O=C(Nc1cccc(O)c1)c1cc(-c2cccnc2)on1	-2.2	0.1	-12.2	-17.8
Cc1ccc(-c2cccc3cnc(Nc4cccc(C(=O)N5CCN(C)CC5)c4)nc23)cn1	1.0	0.2	16.4	33.1*
Brc1cccc(-c2nc(-c3ccccn3)no2)c1	-9.2	-0.1	-23.1	72.7*
CCCOC(=O)c1cccc(NC(=O)COc2ccc(Br)cc2)c1	0.9	-0.4	14.6	-17.6
COc1ccccc1NC(=O)Cn1c(C)cc(=O)c2ccccc21	-0.8	-0.3	-2.2	63.6*
Cc1ccc(COc2ccc(CO)cc2Cl)cc1	-1.5	0.4	6.8	33.2*
O=C(Nc1ccccn1)c1ccc(-c2ccccc2)cc1	-3.1	0.0	3.3	74.7*
CSc1nnc2c(n1)[nH]c1ccccc12	0.4	-0.1	-5.3	-35.2
O=C(O)C1CC(=O)N(CCN2CC(C(=O)O)CC2=O)C1 (stereo not drawn)	0.0	0.2	11.8	3.5

Assay outcomes (PubChem)
